Results reported in PubChem BioAssay (NCI).
About 83,000 compounds went through this panel and 20% of them were active in at least one assay; those are over-represented in the sample as a whole.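 The endpoint reported here, percent growth, reads 100 for growth as untreated, 0 for no net growth and -100 for all cells dead.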 Activity calls are given as the source filed them. Rule for the calls: active = growth percent below 10; inactive = the rest.

Legend:
Experiment in all cases: NCI-60 one-dose screen, 48 h (100 = growth as untreated, 0 = no growth, -100 = all killed)
Details in all cases: 10 µM unless noted
SR leukemia = test system: SR leukemia
RPMI-8226 leukemia = test system: RPMI-8226 leukemia
OVCAR-8 ovarian = test system: OVCAR-8 ovarian
OVCAR-5 ovarian = test system: OVCAR-5 ovarian
OVCAR-4 ovarian = test system: OVCAR-4 ovarian
SK-OV-3 ovarian = test system: SK-OV-3 ovarian
IGROV1 ovarian = test system: IGROV1 ovarian
OVCAR-3 ovarian = test system: OVCAR-3 ovarian
HS 578T breast = test system: HS 578T breast
NCI/ADR-RES ovarian = test system: NCI/ADR-RES ovarian
T-47D breast = test system: T-47D breast
BT-549 breast = test system: BT-549 breast
MDA-MB-435 melanoma = test system: MDA-MB-435 melanoma
SW-620 colon = test system: SW-620 colon
MCF7 breast = test system: MCF7 breast
HCT-116 colon = test system: HCT-116 colon
HCC-2998 colon = test system: HCC-2998 colon
KM12 colon = test system: KM12 colon

Measured: growth

Cc1c(C(=O)C(SC(=S)N2CCOCC2)SC(=S)N2CCOCC2)nnn1-c1ccc([N+](=O)[O-])cc1
inactive: SR leukemia 69.7% | RPMI-8226 leukemia 90.1% | OVCAR-8 ovarian 99.1% | OVCAR-5 ovarian 102% | OVCAR-4 ovarian 109% | SK-OV-3 ovarian 93.3% | IGROV1 ovarian 98% | OVCAR-3 ovarian 108% | HS 578T breast 123% | NCI/ADR-RES ovarian 111% | T-47D breast 92.3% | BT-549 breast 92.5% | MDA-MB-435 melanoma 105% | SW-620 colon 100% | MCF7 breast 79.5% | HCT-116 colon 96.5% | HCC-2998 colon 104% | KM12 colon 111%

COc1ccc2c(c1)C(c1c[nH]c3ccccc13)(c1c[nH]c3ccccc13)CCO2
inactive: SR leukemia 55.9% | RPMI-8226 leukemia 33.3% | OVCAR-8 ovarian 61.2% | OVCAR-5 ovarian 76.6% | OVCAR-4 ovarian 26% | SK-OV-3 ovarian 23.9% | IGROV1 ovarian 48% | OVCAR-3 ovarian 57.4% | HS 578T breast 55.5% | NCI/ADR-RES ovarian 54.1% | BT-549 breast 55.6% | MDA-MB-435 melanoma 49.9% | SW-620 colon 61.9% | MCF7 breast 30.7% | HCT-116 colon 18.8% | HCC-2998 colon 72.4% | KM12 colon 46.2%
active: T-47D breast -6.36%

CCCN1C2CCC1/C(=C\c1ccc(OC)cc1)C(=O)/C2=C/c1ccc(OC)cc1
inactive: SR leukemia 45.4% | RPMI-8226 leukemia 40.7% | OVCAR-8 ovarian 72.6% | OVCAR-5 ovarian 93.5% | OVCAR-4 ovarian 73.5% | SK-OV-3 ovarian 79.4% | IGROV1 ovarian 82.2% | OVCAR-3 ovarian 81.8% | HS 578T breast 92% | NCI/ADR-RES ovarian 77% | T-47D breast 45.3% | BT-549 breast 87.2% | MDA-MB-435 melanoma 63.5% | SW-620 colon 90.4% | MCF7 breast 75.8% | HCT-116 colon 61.9% | HCC-2998 colon 91.9% | KM12 colon 74.2%

Cc1oc2ccc(O)c(CN3CCCCCC3)c2c1C(=O)Nc1ccc(C(F)(F)F)cc1
inactive: RPMI-8226 leukemia 75.1% | OVCAR-8 ovarian 66.3% | OVCAR-5 ovarian 85.8% | OVCAR-4 ovarian 58.6% | SK-OV-3 ovarian 76.3% | IGROV1 ovarian 54.3% | OVCAR-3 ovarian 62% | HS 578T breast 65.5% | NCI/ADR-RES ovarian 53.6% | T-47D breast 74% | BT-549 breast 78.5% | MDA-MB-435 melanoma 58.2% | SW-620 colon 67.4% | MCF7 breast 48.1% | HCT-116 colon 32.7% | HCC-2998 colon 11.2% | KM12 colon 65.5%
active: SR leukemia -8.44%

O=C1C2C(c3cccs3)C=C(c3ccc(Cl)cc3)N2C(=S)N1c1ccccc1 (centres undefined)
inactive: SR leukemia 97.6% | RPMI-8226 leukemia 99.3% | OVCAR-8 ovarian 97.8% | OVCAR-5 ovarian 96.5% | OVCAR-4 ovarian 98.1% | SK-OV-3 ovarian 109% | IGROV1 ovarian 93.2% | OVCAR-3 ovarian 104% | HS 578T breast 92.2% | NCI/ADR-RES ovarian 103% | T-47D breast 100% | BT-549 breast 92.4% | MDA-MB-435 melanoma 110% | SW-620 colon 102% | MCF7 breast 90.9% | HCT-116 colon 101% | HCC-2998 colon 111% | KM12 colon 104%

O=C(CSc1nc(-c2ccccc2)cn1-c1ccc(Cl)cc1)c1ccc([N+](=O)[O-])cc1
inactive: SR leukemia 72.2% | RPMI-8226 leukemia 80.4% | OVCAR-8 ovarian 94.1% | OVCAR-5 ovarian 95.4% | OVCAR-4 ovarian 92.8% | SK-OV-3 ovarian 96.6% | IGROV1 ovarian 96.5% | OVCAR-3 ovarian 78.8% | HS 578T breast 62.8% | NCI/ADR-RES ovarian 91.2% | T-47D breast 71.3% | BT-549 breast 86.8% | MDA-MB-435 melanoma 83.5% | SW-620 colon 73.8% | MCF7 breast 76.1% | HCT-116 colon 66.9% | HCC-2998 colon 99.6% | KM12 colon 82.6%

CS(=O)(=O)c1cccc(Nc2ncc3cc(-c4ccccc4Cl)ccc3n2)c1
inactive: OVCAR-8 ovarian 11.3% | OVCAR-5 ovarian 32.2% | OVCAR-4 ovarian 39% | OVCAR-3 ovarian 22.1% | T-47D breast 11.1% | BT-549 breast 10.3% | SW-620 colon 15.7% | MCF7 breast 21.4% | HCC-2998 colon 33.3% | KM12 colon 21.5%
active: SR leukemia 0.145% | RPMI-8226 leukemia 1.72% | SK-OV-3 ovarian -2.26% | IGROV1 ovarian 4.09% | HS 578T breast 3.45% | NCI/ADR-RES ovarian -1.15% | MDA-MB-435 melanoma -28.3% | HCT-116 colon -5.46%

O=S(=O)(c1ccc(NCSc2nc3ccccc3s2)cc1)c1ccc(NCSc2nc3ccccc3s2)cc1
inactive: SR leukemia 83.4% | RPMI-8226 leukemia 92.1% | OVCAR-8 ovarian 96.8% | OVCAR-5 ovarian 107% | OVCAR-4 ovarian 117% | SK-OV-3 ovarian 71.3% | IGROV1 ovarian 97% | OVCAR-3 ovarian 97.7% | HS 578T breast 90.6% | NCI/ADR-RES ovarian 102% | T-47D breast 63.9% | BT-549 breast 87.5% | MDA-MB-435 melanoma 112% | SW-620 colon 100% | MCF7 breast 97.5% | HCT-116 colon 86.5% | HCC-2998 colon 95.5% | KM12 colon 102%
